Where “and” joins values, the source holds several entries; their conditions need not be identical. Identical values can stand only once. Results filed as inconclusive are left out. Entries that show only a call come without a potency. Calls of active or inactive are those of the source. Unless noted, calls come from the whole dose curve; as a rule, active = well fitted curve in the direction sought with a large enough effect; inconclusive = small, poorly fitted or top-dose-only effect, or another doubt; inactive = no such curve, though single readings can be large; an effect the other way counts as inactive or inconclusive.
Legend:
[1] = target: Voltage-gated inwardly rectifying potassium channel KCNH2 (Homo sapiens) (UniProt Q12809); test: qHTS Assay for Small Molecule Inhibitors of the Human hERG Channel Activity (AID 588834);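 note: lower thallium flux fluorescence means stronger hERG block; nearly all actives have a fitted effect of over 50% in size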; note: potency is the fitted concentration of half-maximal effect
How it was run: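 U2OS cells BacMam-transduced with hERG, 2000 cells/well, compound ~10 min at 37 °C before stimulation buffer. FluxOR thallium flux fluorescence read kinetically on FDSS; decrease indicates block; AC50 from Hill fits.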

[2] = target: Thyroid hormone receptor beta (Homo sapiens) (UniProt P10828); test: qHTS assay for small molecule agonists of thyroid hormone receptor beta signaling (AID 588545; calls by dose curve)
How it was run: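 Agonist-mode beta-lactamase reporter assay, HEK 293 cells, 2% charcoal/dextran FBS; cells plated 4 hrs, compound 18 hrs at 37 C, CCF4 2 hrs RT. Normalized to 10 nM T3 (100%) and DMSO (0%); Hill fit gives EC50, efficacy.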

[3] = qHTS assay for small molecule antagonists of retinoid X receptor alpha signaling (AID 588546; active = well fitted inhibition curve with a large enough effect in the signal ratio, with a control signal flat, not every such curve was filed as active; the % refers to the signal ratio;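 note: cells stimulated with 9-cis-retinoic acid as agonist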); conditions: HEK293T RXRa-UAS-bla, beta-lactamase ratio, antagonist mode; measured here: W530 green channel, cytotoxicity proxy
How it was run: (§1)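 Beta-lactamase reporter inhibition, read as CCF4 fluorescence ratio (ex 405, em 460/530 nm) after 2 h at RT. HEK293T UAS-bla cells, 2500/well, were stimulated with 9-cis-RA at 500 or 100 nM final alongside test compound for 18 h at 37 C.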

[4] = target: Retinoic acid receptor RXR-alpha (Homo sapiens) (UniProt P19793); test: as above; conditions: HEK293T RXRa-UAS-bla, beta-lactamase ratio, antagonist mode
How it was run: as §1

[5] = target: Thyroid hormone receptor beta (Homo sapiens) (UniProt P10828); test: qHTS assay for small molecule antagonists of thyroid hormone receptor beta signaling (AID 588547; active = well fitted inhibition curve with a large enough effect in the signal ratio, with a control signal flat, not every such curve was filed as active; the % refers to the signal ratio;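 note: cells stimulated with 0.4 nM T3 agonist during compound exposure; series mostly up to about 77 µM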); conditions: TR-UAS-bla HEK293, beta-lactamase ratio, antagonist mode, 18 h
How it was run: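 TR-UAS-bla GripTite HEK293 cells in 2% charcoal/dextran FBS medium; compounds 0.59 nM to 92 uM with T3 at 0.4nM final, 18 h at 37 C. Beta-lactamase read by CCF4 fluorescence (460/530 nm); Hill fits gave IC50 and efficacy.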

[6] = target: Luciferin 4-monooxygenase (Photinus pyralis) (UniProt P08659); test: Biochemical firefly luciferase enzyme assay for NPC (AID 624030);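 note: purified P. pyralis luciferase at 10 nM with luciferin and ATP substrate; series mostly up to about 59 µM; nearly all actives have a fitted effect of over 70% in size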
How it was run: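 Purified P. pyralis luciferase at 10 nM in 50 mM Tris Acetate (final), luminescence read within 5 minutes of enzyme addition to compounds. Activity normalised to PTC124 versus DMSO; concentration-response curves classed by r2, magnitude and activity.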

[7] = S16 Schwann cell viability assay (CellTiter-Glo assay) (AID 624031);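 note: cellular ATP luminescence as a viability measure; series mostly up to about 58 µM; nearly all actives have a fitted effect of over 70% in size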
How it was run: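 Native S16 rat Schwann cells in DMEM/10% FBS without phenol red were incubated overnight, then exposed to compounds for 24 h at 37 °C/5% CO2. Viability was read as ATP luminescence (CellTiter-Glo), normalized to no-cell wells and DMSO (0%).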

[8] = S16 Schwann cell PMP22 intronic element firefly luciferase assay (AID 624032); note: nearly all actives have a fitted effect of over 30% in size; note: potency is the fitted concentration of half-maximal effect
How it was run: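 Rat S16 Schwann cells stably carrying firefly luciferase driven by a PMP22 intronic element, in 10% FBS, treated 24 h at 37 C. ONE-Glo luminescence normalized to PTC124 control and DMSO (0%); curves classed by r2, magnitude and activity.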

[9] = S16 Schwann cell PMP22 intronic element beta-lactamase assay (AID 624044; calls by dose curve; note: nearly all actives have a fitted effect of over 15% in size)
How it was run: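 Rat S16 Schwann cells with beta-Lac driven by a PMP22 intronic element, compound-treated 24 h at 37 °C. LiveBLAzer FRET B/G read: 460 nm normalized to potassium clavulanate vs DMSO; 535 nm FRET as viability; concentration-effect curves classified.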

[10] = qHTS of Trypanosoma Brucei Inhibitors: LOPAC Validation (AID 624147)
How it was run: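 TbPYK + substrate in 50 mM TEA pH 7.2, 100 mM KCl, 10 mM MgCl2, 0.05% BSA, 0.01% Tween-20; cpd pinned; ADP 130 uM final; 45 min RT; Kinase-Glo Plus 10 min; luminescence endpoint.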

Sequence of Luciferin 4-monooxygenase (Photinus pyralis) (P08659 whole entry, looked up): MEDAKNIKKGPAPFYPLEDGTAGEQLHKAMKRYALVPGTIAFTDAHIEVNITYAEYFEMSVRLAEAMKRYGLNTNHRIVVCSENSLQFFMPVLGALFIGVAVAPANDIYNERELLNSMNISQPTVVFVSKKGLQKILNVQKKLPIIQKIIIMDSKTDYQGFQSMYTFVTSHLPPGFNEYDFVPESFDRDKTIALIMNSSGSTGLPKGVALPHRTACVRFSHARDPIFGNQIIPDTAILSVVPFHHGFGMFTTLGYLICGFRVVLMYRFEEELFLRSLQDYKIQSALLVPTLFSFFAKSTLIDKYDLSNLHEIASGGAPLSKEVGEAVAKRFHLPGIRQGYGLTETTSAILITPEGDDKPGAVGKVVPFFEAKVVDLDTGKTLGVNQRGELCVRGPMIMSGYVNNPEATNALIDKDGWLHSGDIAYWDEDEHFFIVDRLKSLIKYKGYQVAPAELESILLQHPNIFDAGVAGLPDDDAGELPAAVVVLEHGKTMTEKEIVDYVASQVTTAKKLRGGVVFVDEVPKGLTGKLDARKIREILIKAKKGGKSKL
Sequence of Retinoic acid receptor RXR-alpha (Homo sapiens) (P19793 whole entry, looked up): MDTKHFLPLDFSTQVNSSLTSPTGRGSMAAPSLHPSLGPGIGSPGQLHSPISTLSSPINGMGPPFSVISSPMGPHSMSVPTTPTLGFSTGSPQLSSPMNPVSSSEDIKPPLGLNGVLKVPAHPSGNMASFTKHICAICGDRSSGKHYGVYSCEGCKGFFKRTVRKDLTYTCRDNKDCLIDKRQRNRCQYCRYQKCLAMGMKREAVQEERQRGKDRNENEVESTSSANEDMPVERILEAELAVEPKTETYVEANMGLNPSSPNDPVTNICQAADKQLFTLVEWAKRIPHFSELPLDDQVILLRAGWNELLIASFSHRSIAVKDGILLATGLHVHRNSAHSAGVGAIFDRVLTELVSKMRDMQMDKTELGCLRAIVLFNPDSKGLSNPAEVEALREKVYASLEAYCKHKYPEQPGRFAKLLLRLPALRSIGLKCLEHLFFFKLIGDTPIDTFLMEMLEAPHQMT
Sequence of Thyroid hormone receptor beta (Homo sapiens) (P10828 whole entry, looked up): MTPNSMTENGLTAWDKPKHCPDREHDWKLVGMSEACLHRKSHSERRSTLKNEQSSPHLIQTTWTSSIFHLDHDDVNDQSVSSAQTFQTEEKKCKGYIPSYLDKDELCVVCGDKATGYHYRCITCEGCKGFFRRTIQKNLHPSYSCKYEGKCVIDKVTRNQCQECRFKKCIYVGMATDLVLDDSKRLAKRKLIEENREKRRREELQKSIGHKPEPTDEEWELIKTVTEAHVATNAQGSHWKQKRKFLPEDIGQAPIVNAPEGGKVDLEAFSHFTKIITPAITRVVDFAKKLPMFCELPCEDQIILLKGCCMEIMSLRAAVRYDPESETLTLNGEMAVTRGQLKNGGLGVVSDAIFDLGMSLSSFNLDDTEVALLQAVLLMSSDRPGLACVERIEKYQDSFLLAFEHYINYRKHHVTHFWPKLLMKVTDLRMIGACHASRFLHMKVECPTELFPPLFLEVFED
Sequence of Voltage-gated inwardly rectifying potassium channel KCNH2 (Homo sapiens) (Q12809 whole entry, looked up): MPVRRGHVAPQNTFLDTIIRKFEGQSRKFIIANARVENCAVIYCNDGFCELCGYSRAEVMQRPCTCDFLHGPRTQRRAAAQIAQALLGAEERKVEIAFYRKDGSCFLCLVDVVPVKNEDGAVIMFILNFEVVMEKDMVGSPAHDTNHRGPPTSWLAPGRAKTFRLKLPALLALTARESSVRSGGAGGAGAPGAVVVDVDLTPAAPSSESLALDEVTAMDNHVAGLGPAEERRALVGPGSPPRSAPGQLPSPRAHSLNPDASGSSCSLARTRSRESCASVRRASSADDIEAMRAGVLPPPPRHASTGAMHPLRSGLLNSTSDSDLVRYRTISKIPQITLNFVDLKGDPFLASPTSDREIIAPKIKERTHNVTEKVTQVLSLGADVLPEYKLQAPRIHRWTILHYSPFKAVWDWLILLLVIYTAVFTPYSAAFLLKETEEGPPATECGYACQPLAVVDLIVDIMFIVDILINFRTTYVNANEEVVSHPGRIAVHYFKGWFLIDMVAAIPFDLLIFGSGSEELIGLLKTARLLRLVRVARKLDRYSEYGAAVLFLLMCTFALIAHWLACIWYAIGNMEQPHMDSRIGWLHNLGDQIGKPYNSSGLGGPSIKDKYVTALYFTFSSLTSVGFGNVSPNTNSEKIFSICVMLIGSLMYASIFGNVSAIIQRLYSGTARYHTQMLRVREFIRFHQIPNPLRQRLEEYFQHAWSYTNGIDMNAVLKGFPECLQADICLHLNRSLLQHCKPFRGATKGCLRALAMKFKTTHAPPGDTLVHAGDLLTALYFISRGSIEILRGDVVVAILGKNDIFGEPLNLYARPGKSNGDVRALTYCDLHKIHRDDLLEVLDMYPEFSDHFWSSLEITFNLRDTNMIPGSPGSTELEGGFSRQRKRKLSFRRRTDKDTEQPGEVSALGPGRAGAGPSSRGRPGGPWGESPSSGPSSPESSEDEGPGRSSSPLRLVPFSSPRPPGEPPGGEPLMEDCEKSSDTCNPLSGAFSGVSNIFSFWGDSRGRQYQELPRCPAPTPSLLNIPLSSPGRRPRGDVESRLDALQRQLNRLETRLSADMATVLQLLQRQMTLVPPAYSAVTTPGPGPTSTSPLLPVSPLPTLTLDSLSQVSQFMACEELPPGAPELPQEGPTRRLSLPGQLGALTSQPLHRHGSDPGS

Row | SMILES | Potency [1] | outcome [2] | max response [3] | max response [4] | activity change % (negative = inhibition) [5] | Potency [6] | outcome [7] | Potency [8] | outcome [9] | outcome [10]
1 | O=[N+]([O-])O[C@H]1CO[C@H]2[C@@H]1OC[C@H]2O[N+](=O)[O-] | inactive |  |  |  |  |  |  |  |  | 
2 | NCCc1ccc(O)cc1 | inactive | inactive | -9.48% | -2.52% (inactive) | -4.83% (inactive) | inactive | inactive | inactive | inactive | inactive
3 | C[C@]1(O)CC[C@H]2[C@@H]3CCC4=CC(=O)CC[C@]4(C)[C@@]3(F)[C@@H](O)C[C@@]21C | inactive | inactive | 17.9% | -6.75% (inactive) | 5.6% (inactive) |  |  |  |  | 
4 | C[C@@H]1O[C@@H]1P(=O)(O)O | inactive |  |  |  |  |  |  |  |  | 
5 | O=C1c2ccccc2C(=O)c2ccccc21 | inactive | inactive | -16.5% | -15.9% (inactive) | -1.19% (inactive) | inactive | inactive | inactive |  | 
6 | COP(=S)(OC)Oc1cc(Cl)c(Cl)cc1Cl |  | inactive | 1.09% | -5.5% (inactive) | 19.2% (inactive) | inactive |  |  |  | 
7 | CC1(C)C(C=C(Cl)Cl)C1C(=O)OC(C#N)c1cccc(Oc2ccccc2)c1 (configuration not stated) |  | inactive | -14.1% | -18% (inactive) |  | inactive |  |  |  | 
8 | CC(=O)OCC1=C(C(=O)O)N2C(=O)[C@@H](N)[C@H]2SC1 | inactive |  |  |  |  |  |  |  |  | 
9 | COC(=O)[C@@H](N)CCCN/C(N)=N/[N+](=O)[O-] | inactive |  |  |  |  |  |  |  |  | 
10 | CCCCCN(C)CCC(O)(P(=O)(O)O)P(=O)(O)O | inactive |  |  |  |  |  |  |  |  | 
11 | CCCC(C)(COC(N)=O)COC(N)=O | inactive | inactive | -3.53% | -3.87% (inactive) | 14.4% (inactive) | inactive | inactive | inactive | inactive | 
12 | COc1cc(OC)c(OC)cc1C=O | inactive |  | -5.72% | -9.79% (inactive) |  | inactive |  |  |  | 
13 | CN1C[C@H](C(=O)N[C@]2(C)O[C@@]3(O)[C@@H]4CCCN4C(=O)[C@H](Cc4ccccc4)N3C2=O)C=C2c3cccc4[nH]cc(c34)C[C@H]21 | 12.6 µM (active) | inactive |  |  |  | inactive |  |  |  | 
14 | COP(=S)(OC)Oc1ccc(SC)c(C)c1 |  | inactive | -22.3% and -7.85% | -5.05% (inactive) and -30% (inactive) | -0.0791% (inactive) |  | inactive |  | inactive | 
15 | CC(C)c1c(CN(C)C(C)Cc2ccccc2)n(C)n(-c2ccccc2)c1=O (configuration not stated) | inactive |  |  |  |  |  |  |  |  | 
16 | O=C(O)CCCc1ccc(N(CCCl)CCCl)cc1 | inactive | inactive | 6.94% and -4.83% | 8.7% (inactive) and 8.13% (inactive) | 16.9% (inactive) and 14.1% (inactive) | inactive | inactive |  |  | inactive
17 | Nc1ccc([As](=O)(O)O)cc1 | inactive | inactive | -13.3% | -8.6% (inactive) | 0.893% (inactive) | inactive | inactive | inactive | inactive | 
18 | CCC(C)(C)c1ccc(O)cc1 | inactive | inactive | -6.99% and -5.65% | 7.35% (inactive) and 8.15% (inactive) | 9.09% (inactive) | inactive | inactive | inactive |  | 
19 | C[C@]12CCC(=O)C=C1CC[C@@H]1[C@@H]2CC[C@@]2(C)[C@H]1CC[C@]2(C)O | inactive | inactive | -11.8% | 36.9% (inactive) |  | inactive |  |  |  | 
20 | O=C(O)/C=C\C(=O)O | inactive |  |  |  |  |  |  |  |  | 
21 | CC(C)NC(C)C | inactive | inactive | -16.3% | 9.42% (inactive) |  | inactive |  | inactive |  | 
22 | CC(C)c1cccc(C(C)C)c1O | inactive | inactive | 2.4% | 16.4% (inactive) | -3.45% (inactive) | inactive | inactive | inactive | inactive | inactive
23 | COC(=O)C(c1ccccc1)C1CCCCN1 (configuration not stated) | inactive | inactive | -4.37% | -5.94% (inactive) | 13% (inactive) | inactive | inactive | inactive | inactive | 
24 | C[C@]12CCC(=O)C=C1CC[C@@H]1[C@@H]2CC[C@]2(C)C(=O)CC[C@@H]12 | inactive | inactive | 24.5% | 1.25% (inactive) | 12.5% (inactive) | inactive | inactive | inactive | inactive | 
25 | Clc1ccc(C(c2ccc(Cl)cc2)C(Cl)(Cl)Cl)cc1 | 31.6 µM (active) | inactive |  |  | -20.1% (inactive) and -18.4% (inactive) | inactive | inactive | 10.2 µM (active) | inactive | 

Reference: PubChem BioAssay (NCATS)
